Most compounds without a hit are left out; they make up all but 3.9% or so of the library.
ALR H2O2 inh – blocks human ALR sulfhydryl oxidase activity. purified ALR, DTT oxidation, H2O2 HRP-luminol luminescence. inhibition, % (no concentration beside the values). hit rate 3.8% among 290,000;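 active = mean replicate inhibition above about 79%, with every replicate also reaching it, limit read from the data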
Target sequence (P55789 whole entry, looked up): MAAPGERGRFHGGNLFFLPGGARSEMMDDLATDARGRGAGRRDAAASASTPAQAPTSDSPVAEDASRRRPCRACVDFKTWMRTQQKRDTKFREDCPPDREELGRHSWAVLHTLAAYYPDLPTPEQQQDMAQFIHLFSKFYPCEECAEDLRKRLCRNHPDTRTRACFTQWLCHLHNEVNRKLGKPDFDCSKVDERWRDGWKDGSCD
NTR1 agonist – activates human neurotensin receptor 1; P30989; NTR1-U2OS beta-arrestin-GFP spot imaging, agonist mode; activation, % at 20 µM; hit rate 0.17% among 330,000; AID 493036;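 active = activation at or above 40% of the spot to cytoplasm intensity ratio, with at least 20 cells analyzed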;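 also: 0% = DMSO without peptide and 100% = 100 nM NTR1 peptide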
SUMO HTRF inh – SUMOylation inhibition; P63279; HTRF SUMOylation assay, SAE1/SAE2 + UBC9, in vitro; inhibition, % at 35 µM; hit rate 0.36% among 290,000; AID 2006; in the data active = inhibition above about 50%, passing the limit was not always enough
Target sequence (P63279 whole entry, looked up): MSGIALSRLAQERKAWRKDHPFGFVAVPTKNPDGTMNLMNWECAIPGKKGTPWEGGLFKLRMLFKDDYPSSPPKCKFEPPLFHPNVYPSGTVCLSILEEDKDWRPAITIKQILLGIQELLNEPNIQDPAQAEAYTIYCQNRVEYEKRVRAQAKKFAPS
H9c2 protect – myocardial damage modulation in H9c2 cells. H9c2 cardiomyocytes, H2O2 injury protection, ATPLite, 2 h. AID 588492. hit rate 0.63% among 360,000. protection from H2O2 cell death, % at 20 µM;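 active = compounds giving at least 50% protection of heart cells from peroxide-induced death in the single-dose screen, raw or plate-pattern-corrected value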;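 also: 0% = DMSO wells with peroxide and 100% = DMSO wells without peroxide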
The depositor's hits bear a star; . = no result given.

SMILES | ALR H2O2 inh | NTR1 agonist | SUMO HTRF inh | H9c2 protect
Cc1cc(C(=O)CN2C(=O)NC3(CCCCC3)C2=O)c(C)n1Cc1ccco1 | . | 2 | 16 | -3
CN(C)c1ccc(NC(=O)CSc2nnc(-c3cccs3)n2Cc2ccco2)cc1 | 99* | 1 | -5 | 6
Cc1ccc(-c2cn3c(=S)[nH]nc3s2)cc1 | 86* | 1 | -4 | -9
Cc1ccc(/C=C(\NC(=O)c2ccccc2)C(=O)NC(Cc2ccccc2)C(=O)O)cc1 (stereo not given) | 4 | 0 | 21 | 8
O=C(NC1CCCCCC1)C1CCN(S(=O)(=O)N2CCC3(CC2)OCCO3)CC1 | -1 | 0 | 22 | -5
O=[N+]([O-])c1cc(Cc2ccccc2)cc(C=Nc2ccc(N3CCOCC3)cc2)c1O | 97* | . | -6 | 86*
COc1ccc(CNc2cc(C)ccc2C)c(OC)c1OC | 98* | 2 | -7 | -11
O=C(O)c1ccccc1N=Nc1ccc(O)cc1 | 99* | 2 | . | -6
COc1ccc(OCC(=O)Nc2ccccc2C(=O)NC2CC2)cc1 | . | 1 | . | 8
CC(=O)c1cccc(NC(=O)CSCc2ccc(Br)cc2)c1 | -10 | 3 | -3 | 7
COC(=O)c1c(C)[nH]c(C(=O)COc2ccc3ccc(=O)oc3c2)c1C | -1 | 1 | . | 81*
O=C(NN1C(=O)/C(=C\c2cccnc2)SC1=S)C(c1ccccc1)c1ccccc1 | 0 | 4 | -11 | 60*
Cc1ccn2c(Nc3ccc4c(c3)OCO4)c(-c3ccc(O)cc3)nc2c1 | 85* | 2 | 4 | 2
O=C(CSc1nccn1Cc1ccccc1)Nc1ccccc1 | 100* | 1 | 10 | 1
O=C(Nc1ccc(O)cc1)C1CC=CCC1 (stereo not given) | 99* | 4 | 9 | -5
COc1cccc(OC)c1-c1nn2c(-c3ccco3)nnc2s1 | -4 | -1 | 12 | 54*
Cn1c2ccc(F)cc2c2ncn(Cc3ccccn3)c(=O)c21 | 4 | 0 | -4 | 7
Cc1nc(N2CCc3ccccc3C2)[nH]c(=O)c1Cc1ccccc1 | -20 | 9 | -11 | -18
O=C(COc1ncnc2ccccc12)N1CCN(c2ccccc2)CC1 | 13 | 2 | 6 | 0
c1ccc(Sc2ncnc3c2oc2ccccc23)nc1 | 11 | 1 | -7 | 4
Cc1ccc(OCC(=O)Sc2ccc(C)cc2)cc1 | 100* | 0 | 17 | 18
CCOc1ccc(C(=O)CCC(=O)N(CC)CC(=O)NCc2cccs2)cc1 | 10 | 0 | . | -4
Cc1ccc(C(=O)NCC(=O)OC(C)C(=O)Nc2ccc(N(C)C)cc2)cc1C (stereo not given) | 99* | 0 | -4 | 4
O=[N+]([O-])c1cccc(CN2CCN(c3cccc4[nH]ccc34)CC2)c1 | 99* | 1 | 11 | 4
COc1ccc(CCn2c(NN=C3CCCCC3)nc3c2c(=O)[nH]c(=O)n3C)cc1 | -28 | 2 | -11 | 3
SMILES | ALR H2O2 inh | NTR1 agonist | SUMO HTRF inh | H9c2 protect
O=C(CSc1nc2ccccc2c(=O)[nH]1)Nc1ccccc1O | -4 | 0 | 2 | 23
CCOC1=C/C(=C/c2c(N)n3nc(CC(=O)N4CCCC4)sc3nc2=O)C=CC1=O | 99* | 0 | 9 | -3
Cc1ccc(O)c(-c2cc(-c3ccccc3[N+](=O)[O-])[nH]n2)c1 | 65 | 6 | -12 | -5
Oc1c(Cl)cc(Cl)cc1/C=C/c1ccc2cccc(O)c2n1 | -9 | 3 | 21 | -26
CCCCNC(=O)CC1N=C2c3ccccc3N=C(SCC(=O)Nc3cccc(C)c3)N2C1=O (stereo not given) | 98* | 0 | -23 | 0
Cc1ccc(C(C)C)c(OCC(=O)NNC(=O)Cn2[nH]c(=O)c3ccccc3c2=O)c1 | 0 | 5 | . | 70*
CCN(CC)c1ccc(/C=N/NC(=O)CNC(=O)c2ccccn2)cc1 | 95* | 0 | -5 | 0
N#C/C(=C\c1cc(Cl)c(OCc2ccc(Cl)cc2)c(Cl)c1)C(N)=O | 2 | 17 | 16 | .
COc1cccc(NC(=O)Cn2cc(C(=O)C3CC3)c3ccccc32)c1 | . | 1 | . | -2
CCCCC(C(=O)OCC)C(N)Cc1ccc(F)cc1 (stereo not given) | -21 | 1 | 74* | -5
Cc1cc(C)cc(NC(=O)CCC(=O)N2CCSc3ccccc32)c1 | . | -3 | -10 | 4
C[N+]1(CCCCSc2ccc(O)cc2)CCCCC1 | 99* | -1 | -3 | -9
Cc1ccc(-c2nc(CS(=O)CC(=O)NCCCN3CCN(Cc4ccccc4)CC3)c(C)o2)cc1 (stereo not given) | 99* | -1 | . | -10
CC(C)(Sc1ccc(CCN(CCCCC2CCCCC2)C(=O)NC2CCCCC2)cc1)C(=O)O | . | 7 | . | -12
Cc1ccc(NC(=O)COc2ccc(/C(N)=N/O)cc2)cc1C | 99* | 0 | 1 | 5
COc1ccc(C(=O)c2ccccc2)c(OCC(=O)NC2CC2)c1 | -3 | -1 | 5 | -7
Cc1cccc(Cn2c(O)c(N=NC(=S)Nc3ccccc3F)c3ccccc32)c1 | -2 | 1 | 4 | 19
Clc1cccc(Cc2c(-c3cccc(Br)c3)nc3ccc(Br)cn23)c1 | . | . | . | -7
COc1ccc(N2CCN(C(=O)COC(=O)Cc3c(F)cccc3Cl)CC2)cc1 | 57 | -1 | . | -8
COc1cccc(/C=N/NC(=O)CNC(=O)/C=C\c2ccccc2)c1O | 2 | 62* | 10 | 52*
COC(=O)CCN(C)CCC(=O)OC | 96* | 0 | 0 | -1
O=C(CCN1C(=O)c2ccccc2S1(=O)=O)N1CCN(c2ccccc2)CC1 | 88* | 1 | -9 | 6
COC(=O)c1[nH]c2ccccc2c1NC(=O)CNC1CCCCC1 | -6 | 1 | 1 | 86*
Cc1cc(NC(=O)CSc2cc(C)c3ccccc3n2)no1 | -6 | 0 | . | -4
O=C(Cn1ncc2c(=O)oc3ccccc3c21)N1CCCN(Cc2ccccc2F)C1 | 3 | -1 | 12 | 19
SMILES | ALR H2O2 inh | NTR1 agonist | SUMO HTRF inh | H9c2 protect
CC(NC(=O)c1cccnc1)C(c1cccs1)N1CCN(c2ccccc2F)CC1 (stereo not given) | 17 | 1 | -24 | 5
COc1cccc(N=c2oc3cc(O)ccc3cc2C(=O)NCC2CCCO2)c1 (stereo not given) | -11 | 5 | 6 | 5
O=C(Nc1cccc(NC(=O)c2ccco2)c1)c1cccc(Br)c1 | . | 0 | 2 | 9
CCOc1ccccc1N(CC(=O)NC1CCCCC1)C(=O)c1nsc(Cl)c1Cl | 1 | 1 | -20 | -6
O=C(C(Cc1ccccc1)NS(=O)(=O)c1cccc2cccnc12)N1CCc2ccccc21 (stereo not given) | 88* | 7 | -2 | 7
Cn1c2ccccc2c2cc(/C=N/NC(=O)c3cc(O)cc(O)c3)ccc21 | 2 | 1 | 12 | 18
COc1ccc(CCNC(=O)CSCc2ccc([N+](=O)[O-])cc2)cc1 | -14 | 1 | -21 | -1
CC(=O)c1cccc(NC(=O)CSc2nc(=O)n(CCCN3CCOCC3)c3c2CCC3)c1 | 98* | -1 | . | 15
O=C(Cn1[nH]c(=O)c2ccccc2c1=O)OCC(=O)c1ccc(F)cc1 | 0 | 0 | . | 31
COc1ccccc1NC(=O)c1sc2nc(C)cc(C)c2c1N | . | 1 | . | -4
